# Rows were chosen to be rich in hits. Some 11% of all compounds tested hit in one or more screens of this group.
# HPGD block – HPGD (human) dehydrogenase inhibition | Potency, µM, inactives show top-dose activity change, negative = inhibition, hits mostly inhibitors | 4.3% of 150,000 active | purified HPGD, NADH fluorescence kinetic, PGE2 substrate; active = well fitted inhibition curve with a large enough effect, not every such curve was filed as active; inconclusive = small, poorly fitted or top-dose-only effect, or another doubt; inactive = no such curve, though single readings can be large or run the other way; also: potency is read from the fitted curve at half-maximal effect
# Target sequence (P15428 whole entry, looked up): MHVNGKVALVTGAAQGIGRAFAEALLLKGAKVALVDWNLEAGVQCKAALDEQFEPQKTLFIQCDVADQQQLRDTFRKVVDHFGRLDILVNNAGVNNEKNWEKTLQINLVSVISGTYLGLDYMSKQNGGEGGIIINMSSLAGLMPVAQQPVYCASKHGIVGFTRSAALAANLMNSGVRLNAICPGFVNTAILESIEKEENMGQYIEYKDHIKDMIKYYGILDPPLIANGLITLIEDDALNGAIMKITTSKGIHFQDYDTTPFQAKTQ
#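 NADH formation kinetics: reaction with 30 uM PGE2 and 1 mM NAD+ (final), 20 nM enzyme, Tris-HCl pH 8 with Tween 20, after 15 min compound preincubation at room temperature. Fluorescence change, last versus first of five reads.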
# ALDH1A1 inh – inhibitors of human aldehyde dehydrogenase 1A1 | 7.3% of 220,000 active | P00352 | Potency, µM (series often up to 75.3 µM), without a hit: top-dose activity, negative = inhibition, usual class: inhibitors | Purified ALDH1A1, NADH fluorescence, propionaldehyde substrate | AID 1030; active = well fitted inhibition curve with a large enough effect, not every such curve was filed as active; inconclusive = small, poorly fitted or top-dose-only effect, or another doubt; inactive = no such curve, though single readings can be large or run the other way;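 also: potency is read from the fitted curve at half-maximal effect; plate controls were no enzyme wells and a reference inhibitor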
# PNC assembly inh – blocks assembly of the perinucleolar compartment; AID 2417; PC3M PTB-GFP, PNC prevalence imaging, 16 h; active compounds read low; activity change (PNC), negative = inhibition, % at 10 µM; 3.1% of 140,000 active;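 active = readout at or below -70, meaning at least 70% loss of cells showing the perinucleolar compartment, a nuclear body marking cancer cells; inconclusive = readout between -30 and a set limit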;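 also: plate controls were DMSO wells for no effect and camptothecin positive control wells for full effect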
#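 Read-out is percentage of cells bearing a perinucleolar compartment, from automated 20x imaging of fixed, Hoechst-stained PC3M PTB-GFP cells. Cells were seeded 4 h, then exposed 16 h to compound (23 nl of library stock) in duplicate plates.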
# NPSR antagonist – blocks cAMP signaling of the human neuropeptide S receptor; 1% of 220,000 active; Potency, µM (doses to about 38.3 µM), for inactives: at the top dose activity change, negative = inhibition, actives largely listed as inhibitors; AID 1461; CHO-NPSR cells, cAMP TR-FRET, antagonist mode; also: potency is read from the fitted curve at half-maximal effect; nearly all actives have a fitted effect of over 50% in size
# IMPase Li cell – membrane-permeable IMPase blocker, potentiated with lithium; 0.35% of 210,000 active; Potency, µM (series often up to 59.4 µM), for inactives: at the top dose activity, negative = IMPase inhibition, hits mostly inhibitors; CHO-M1 cells, IP1 TR-FRET (IP-One), carbachol + lithium;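 also: IP1 builds up when IMPase is blocked and the TR-FRET signal falls; potency is read from the fitted curve at half-maximal effect; plate controls were basal vehicle for no effect and high inhibitor control for full effect; nearly all actives have a fitted effect of over 50% in size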
#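 Test compounds were applied to CHO-M1 cells previously cultured for 16–30 h at 2000 per well. A small lithium amount accompanied them; after 30 min at 37C, IP1 was quantified by TR-FRET.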
# IMPase inh – cell-permeable inhibitors of inositol monophosphatase (IMPase); P97697; 120,000 tested, under 10 active; inhibition (IP1 accumulation), % at 46.1 µM; CHO-M1 cells, IP1 accumulation, HTRF TR-FRET ratio; active = well fitted curve in the direction sought with a large enough effect in the signal ratio, not every such curve was filed as active; inconclusive = small, poorly fitted or top-dose-only effect, or a change in a side signal; inactive = no such curve, though single readings can be large or run the other way; the % refers to the signal ratio;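 also: cells stimulated with carbachol in lithium chloride buffer; plate controls were DMSO basal wells for no effect and reference inhibitor wells for full effect; higher means more IMPase inhibition seen as more IP1 and lower FRET ratio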
# Target sequence (P97697 whole entry, looked up): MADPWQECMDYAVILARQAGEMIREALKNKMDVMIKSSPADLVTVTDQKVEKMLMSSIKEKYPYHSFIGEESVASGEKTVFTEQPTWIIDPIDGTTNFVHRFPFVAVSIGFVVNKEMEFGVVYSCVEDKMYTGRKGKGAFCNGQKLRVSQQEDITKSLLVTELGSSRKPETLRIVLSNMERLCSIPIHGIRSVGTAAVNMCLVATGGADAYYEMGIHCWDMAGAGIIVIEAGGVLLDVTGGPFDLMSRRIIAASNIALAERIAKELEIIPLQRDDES
#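 In this qHTS, compounds (final up to 46 uM) act on CHO-M1 cells that are then activated through the M1 receptor with carbachol, in pH 7.4 buffer containing 50 mM LiCl, for 30 min. IP1 accumulation is quantified by the IP-One immunoassay.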
# * hit, by the source's call; ? = inconclusive; / = not tested or not shown; [ ] = remark or other dose. Unless noted, calls follow the shape of the dose curve; as a rule, active = well fitted curve in the direction sought with a large enough effect; inconclusive = small, poorly fitted or top-dose-only effect, or another doubt; inactive = no such curve, though single readings can be large; an effect the other way counts as inactive or inconclusive. Unless noted, % is scaled to controls: 0 for no effect and ±100 for the full control effect.
SMILES,HPGD block,ALDH1A1 inh,PNC assembly inh,NPSR antagonist,IMPase Li cell,IMPase inh
O=C(c1ccco1)N1CCC2(CC1)CN(c1ccc(-c3ccccc3)cc1)C2,-10%,-8%,/,/,-3%,/
C/C(=N\NC(=O)c1csc(C)c1C)c1ccco1,?,?,?,15%[46.1 µM],3%,-10
CC(C)c1nc(SCC(=O)Nc2ccc(N(C)C)cc2)c2ccccc2n1,/,?,/,-5%,15%,/
CCOc1ccccc1Nc1nc(-c2sc(NC(=O)c3ccco3)nc2C)cs1,-22%,-4%,-11,-23%[46.1 µM],10%[38.3 µM],0
c1ccc(Cn2nnc3c(N4CCc5ccccc5C4)ncnc32)cc1,32µM*,?,30,?,20%[38.3 µM],5
CCC1CCCCN1CCNC(=O)C1CCN(S(=O)(=O)c2c(C)noc2C)CC1 (stereo not given),-3%,1%,-8,-2%[46.1 µM],18%[38.3 µM],5
Cc1cccc(OCCN2C(=O)C(=O)c3cc(C)ccc32)c1,/,0.63µM*,/,16%,10%,/
O=C(O)CC(CC(=O)Nc1nncs1)c1ccccc1 (stereo not given),-10%,1%,20,0%[46.1 µM],24%[38.3 µM],-8
O=C(NCCc1nc2ccccc2[nH]1)/C(=C/c1ccc2c(c1)OCO2)NC(=O)c1ccccc1,-4%,5%,?,1%,-4%,/
Cc1ccc(NC(=O)CN2C(=S)NC(C)(C)CC2C)cc1Cl (stereo not given),/,?,/,12%,-1%,/
O=C(O)C1C2C=CC3(CN(c4cccc(C(F)(F)F)c4)C(=O)C13)O2 (stereo not given),-15%,4%,?,-5%[46.1 µM],10%[38.3 µM],-9
O=S(=O)(c1cccs1)N1CCN(CC(O)COc2cccc(Br)c2)CC1 (stereo not given),-2%,20µM*,-15,-13%[46.1 µM],36%[38.3 µM],0
CCOC(=O)c1c(N2C(=O)CC(Sc3ccccc3C(=O)O)C2=O)sc2c1CCCC2 (stereo not given),/,4.5µM*,/,1%,-5%,/
CCC(=O)NC(=S)Nc1cccc(NC(=O)c2ccccc2Cl)c1,-6%,?,-29,0%[46.1 µM],1%[38.3 µM],2
CS(=O)(=O)N(Cc1ccc(F)cc1)Cc1nc2ccccc2c(=O)[nH]1,-1%,25µM*,24,-6%[46.1 µM],0%[38.3 µM],8
CC(=O)NS(=O)(=O)c1ccc(NC(=O)COc2ccc(C(=O)c3ccccc3)cc2)cc1,25µM*,10µM*,-12,2%,-7%,/
O=C(NC(Cc1ccc(O)cc1)C(=O)O)c1ccco1 (stereo not given),/,11%,/,9%,-4%,/
S=c1[nH]nc(-c2cc(-c3ccco3)[nH]n2)n1-c1ccccc1,20µM*,?,61,1%[46.1 µM],-19%[38.3 µM],-8
CCOC(=O)c1cc(C(C)(C)C)oc1CNC(=O)c1c(C)oc2c1CCCC2,-23%,18µM*,280,?,11%,43
C=CCSc1nc(-c2ccc3c(c2)OCO3)cc(C(F)(F)F)c1C#N,?,?,-96*,?,?,-1
COCc1nnc(SCC(=O)Nc2cccc(Cl)c2C)n1-c1ccccc1,-9%,2%,2,-7%[46.1 µM],-6%[38.3 µM],2
ClCc1nnc(-c2ccccc2)o1,-15%,7.9µM*,-1,-17%,-5%,/
CCCOc1ccc(N2C(=O)CC(N3CCCC(C(=O)N4CCCC4)C3)C2=O)cc1 (stereo not given),-12%,18µM*,?,2%[46.1 µM],9%[38.3 µM],-8
Cc1ccc(-c2nnc(CSc3nc4cc5c(cc4cc3C)OCO5)o2)cc1,18µM*,-11%,33,?,-2%[38.3 µM],5
c1ccc(Cn2cc(CN3CCCCO3)c(-c3ccc4c(c3)OCO4)n2)cc1,/,32µM*,/,53%,17%,/
CCc1ccc(Nc2nnc(SCC(=O)NC(=O)c3cccn3C)s2)cc1,/,?,/,-1%,9%,/
COc1ccc(N/C=C2\CCc3ccccc3C2=O)cc1,/,?,/,22%,6%,/
O=C(c1cc(N2C(=O)C3C4CCC(C4)C3C2=O)ccc1Cl)N1CCN(c2ccccc2F)CC1 (stereo not given),-3%,-2%,-119*,3%,10%,-1

# From PubChem BioAssay
